# According to PubChem BioAssay (EPA / NIEHS):
# Several values for one entry are separate records, joined by “and”; a condition that tells them apart may be missing. Equal entries are not always repeated. Records with an inconclusive call do not appear. A structure can be active in one record and inactive in another. Activity calls are given as the source filed them. Rule for the calls: active = hit-call score of the fitted dose curve at least 0.9, where 1 is the maximum; inconclusive = response in the unintended direction; inactive = score below 0.9.
# Experiment: ACEA_AR_agonist_AUC_viability: ACEA Biosciences xCELLigence Real-Time Cell Analysis on Androgen Receptor Agonism for Viability (AID 2283775);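 for AC50: viability read 80 hours after compound addition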
# How it was run: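 Real-time impedance tracking of 22Rv1 growth, readings every 5 min for 5 h then hourly; area-under-curve viability endpoint at 80 hours, relative to DMSO. Compounds at eight concentrations, 1:4 steps, top 100 uM, n = 2.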
SMILES,outcome,AC50
CCCCOCCOP(=O)(OCCOCCCC)OCCOCCCC,inactive,
O=P1(N(CCCl)CCCl)NCCCO1 (stereo unspecified),inactive,
O=c1ssc(Cl)c1Cl,,0.671 µM (active)
O=[N+]([O-])c1ccccc1,inactive,
CCOc1ccc(C(C)(C)COCc2cccc(Oc3ccccc3)c2)cc1,inactive,
CCCCN(CCCC)SN(C)C(=O)Oc1cccc2c1OC(C)(C)C2,,57.4 µM (active)
O=[N+]([O-])c1ccc(Cl)c(Cl)c1,inactive,
CCCN(CCC)c1c([N+](=O)[O-])cc(C(C)C)cc1[N+](=O)[O-],,45.2 µM (active)
Cc1ccc([N+](=O)[O-])cc1C,inactive,
CSC(C)(C)C=NO,inactive,
CCOC(=O)c1ccccc1N,inactive,
OCC1CO1 (stereo unspecified),inactive,
O=S(=O)(c1ccc(O)cc1)c1ccc(O)cc1,inactive,
O=C(O)C(Cl)Cl,inactive,
O=C(O)CF,inactive,
ClC(Cl)(Cl)c1ccccc1,inactive,
CCCCc1ccc(O)cc1,inactive,
CCCCOCC1CO1 (stereo unspecified),inactive,
CCCCN(CCCC)N=O,inactive,
ClC1=C(Cl)C2(Cl)C3C(Cl)C(Cl)CC3C1(Cl)C2(Cl)Cl (stereo unspecified),,11.9 µM (active)
O=P(OCC(Br)CBr)(OCC(Br)CBr)OCC(Br)CBr (stereo unspecified),,23.3 µM (active)
CCCCCCCc1ccc(O)cc1,,29.2 µM (active)
Cc1cccc(N)c1,inactive,
ClC(Cl)c1ccccc1,inactive,
Nc1cc2c3c(c1)C(c1ccccc1)=N[C@@H](NC(=O)c1cccnc1)C(=O)N3CC2,inactive,
CCOP(=S)(Oc1ccc([N+](=O)[O-])cc1)c1ccccc1 (stereo unspecified),,50 µM (active)
Nc1ccc(Cl)cc1,,5.62 µM (active)
CCC(C)(C)c1ccc(O)cc1,,67 µM (active)
CCOP(=S)(OCC)SCSCC,,83.4 µM (active)
CC(Cc1ccc(OCC(=O)O)cc1)NCC(O)c1csc(C(F)(F)F)n1 (stereo unspecified),inactive,

# Experiment: ACEA_AR_antagonist_AUC_viability: ACEA Biosciences xCELLigence Real-Time Cell Analysis on Androgen Receptor Antagonism for Viability (AID 2283776);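 note: 22Rv1 human prostate cancer cells growing on impedance electrode plates; hits lower the growth signal relative to DMSO meaning cytotoxicity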
# How it was run: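 Viability endpoint from label-free cell-index monitoring: 22Rv1 cultures treated with an eight-point 1:4 dilution series starting at 100 uM final, AUC at 80 h fitted against DMSO.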
SMILES,outcome,AC50
CCCCOCCOP(=O)(OCCOCCCC)OCCOCCCC,inactive,
O=P1(N(CCCl)CCCl)NCCCO1 (stereo unspecified),inactive,
O=c1ssc(Cl)c1Cl,inactive,
O=[N+]([O-])c1ccccc1,inactive,
CCOc1ccc(C(C)(C)COCc2cccc(Oc3ccccc3)c2)cc1,,50 µM (active)
CCCCN(CCCC)SN(C)C(=O)Oc1cccc2c1OC(C)(C)C2,,49.2 µM (active)
O=[N+]([O-])c1ccc(Cl)c(Cl)c1,inactive,
CCCN(CCC)c1c([N+](=O)[O-])cc(C(C)C)cc1[N+](=O)[O-],,58.7 µM (active)
Cc1ccc([N+](=O)[O-])cc1C,inactive,
CSC(C)(C)C=NO,inactive,
OCC1CO1 (stereo unspecified),inactive,
O=C(O)C(Cl)Cl,inactive,
O=C(O)CF,inactive,
ClC(Cl)(Cl)c1ccccc1,inactive,
CCCCc1ccc(O)cc1,,8.13 µM (active)
CCCCOCC1CO1 (stereo unspecified),inactive,
CCCCN(CCCC)N=O,inactive,
ClC1=C(Cl)C2(Cl)C3C(Cl)C(Cl)CC3C1(Cl)C2(Cl)Cl (stereo unspecified),,13.6 µM (active)
O=P(OCC(Br)CBr)(OCC(Br)CBr)OCC(Br)CBr (stereo unspecified),inactive,
CCCCCCCc1ccc(O)cc1,,50 µM (active)
Cc1cccc(N)c1,inactive,
ClC(Cl)c1ccccc1,inactive,
Nc1cc2c3c(c1)C(c1ccccc1)=N[C@@H](NC(=O)c1cccnc1)C(=O)N3CC2,inactive,
CCOP(=S)(Oc1ccc([N+](=O)[O-])cc1)c1ccccc1 (stereo unspecified),,14.9 µM (active)
Nc1ccc(Cl)cc1,,8.97 µM (active)
CCC(C)(C)c1ccc(O)cc1,,71.7 µM (active)
CCOP(=S)(OCC)SCSCC,inactive,
CC(Cc1ccc(OCC(=O)O)cc1)NCC(O)c1csc(C(F)(F)F)n1 (stereo unspecified),inactive,

# Experiment: ACEA_ER_AUC_viability: ACEA Biosciences xCELLigence Real-Time Cell Analysis on Estrogen Receptor Agonism for Viability (AID 2283782);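 note: continuous compound exposure with impedance area under curve over 80 h; hit means loss of impedance signal meaning reduced cell growth or viability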
# How it was run: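 T-47D human breast cells in phenol red-free RPMI1640 with 10% charcoal-stripped FBS were dosed with an 8-point 1:4 dilution series from 100 uM top final concentration, in duplicate. Impedance-based growth was followed for 80 h; AUC analysed versus DMSO.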
SMILES,outcome,AC50
O=c1ssc(Cl)c1Cl,inactive,
CCCCN(CCCC)SN(C)C(=O)Oc1cccc2c1OC(C)(C)C2,,79.2 µM (active)
CCCN(CCC)c1c([N+](=O)[O-])cc(C(C)C)cc1[N+](=O)[O-],,87.3 µM (active)
Cc1ccc([N+](=O)[O-])cc1C,inactive,
CSC(C)(C)C=NO,inactive,
O=C(O)CF,inactive,
CCCCc1ccc(O)cc1,,82.5 µM (active)
CCCCOCC1CO1 (stereo unspecified),inactive,
CCCCN(CCCC)N=O,inactive,
ClC1=C(Cl)C2(Cl)C3C(Cl)C(Cl)CC3C1(Cl)C2(Cl)Cl (stereo unspecified),,91.7 µM (active)
O=P(OCC(Br)CBr)(OCC(Br)CBr)OCC(Br)CBr (stereo unspecified),inactive,
O=P(Oc1ccccc1)(Oc1ccccc1)Oc1ccccc1,,86.8 µM (active)
CCCCCCCc1ccc(O)cc1,,28 µM (active) and 26.6 µM (active) and 27.7 µM (active)
Nc1cc2c3c(c1)C(c1ccccc1)=N[C@@H](NC(=O)c1cccnc1)C(=O)N3CC2,inactive,
Nc1ccc(Cl)cc1,inactive,8.49 µM (active)
CCC(C)(C)c1ccc(O)cc1,,88.4 µM (active)
CC(Cc1ccc(OCC(=O)O)cc1)NCC(O)c1csc(C(F)(F)F)n1 (stereo unspecified),inactive,
